# Results: ChEMBL document CHEMBL1961873, “Compounds: GSK PKIS; Assays: Nanosyn kinase panel” (2012)
# How the values were obtained:
# [1] = target: Protein kinase C gamma type (Homo sapiens) (UniProt P05129); conditions: at 1 µM;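 further: each value is an averaged percent inhibition of the enzyme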
# [2] = target: T1, Protein kinase C iota type (Homo sapiens) (UniProt P41743); conditions: at 0.1 µM
# T1 sequence (whole entry): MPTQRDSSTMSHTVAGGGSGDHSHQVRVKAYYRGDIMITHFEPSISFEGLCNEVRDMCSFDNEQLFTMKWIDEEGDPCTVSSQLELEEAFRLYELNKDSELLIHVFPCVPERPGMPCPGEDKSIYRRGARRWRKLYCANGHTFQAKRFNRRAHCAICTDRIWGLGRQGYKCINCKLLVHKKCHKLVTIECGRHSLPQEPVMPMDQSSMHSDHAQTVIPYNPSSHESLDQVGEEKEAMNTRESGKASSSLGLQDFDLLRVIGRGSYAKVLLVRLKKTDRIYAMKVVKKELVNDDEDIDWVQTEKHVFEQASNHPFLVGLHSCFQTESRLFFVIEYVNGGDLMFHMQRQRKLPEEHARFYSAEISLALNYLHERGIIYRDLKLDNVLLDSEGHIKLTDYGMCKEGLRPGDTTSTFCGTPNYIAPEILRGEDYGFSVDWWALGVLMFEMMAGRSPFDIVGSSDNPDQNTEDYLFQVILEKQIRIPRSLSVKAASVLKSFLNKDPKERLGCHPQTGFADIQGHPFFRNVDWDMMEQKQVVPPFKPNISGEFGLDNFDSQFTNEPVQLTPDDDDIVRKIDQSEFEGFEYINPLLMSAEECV
# [3] = target: T1, Protein kinase C iota type (Homo sapiens); conditions: at 1 µM
# [4] = target: Protein kinase C theta type (Homo sapiens) (UniProt Q04759); conditions: at 0.1 µM
# Chain of Protein kinase C theta type (Homo sapiens) (Q04759 whole entry, looked up): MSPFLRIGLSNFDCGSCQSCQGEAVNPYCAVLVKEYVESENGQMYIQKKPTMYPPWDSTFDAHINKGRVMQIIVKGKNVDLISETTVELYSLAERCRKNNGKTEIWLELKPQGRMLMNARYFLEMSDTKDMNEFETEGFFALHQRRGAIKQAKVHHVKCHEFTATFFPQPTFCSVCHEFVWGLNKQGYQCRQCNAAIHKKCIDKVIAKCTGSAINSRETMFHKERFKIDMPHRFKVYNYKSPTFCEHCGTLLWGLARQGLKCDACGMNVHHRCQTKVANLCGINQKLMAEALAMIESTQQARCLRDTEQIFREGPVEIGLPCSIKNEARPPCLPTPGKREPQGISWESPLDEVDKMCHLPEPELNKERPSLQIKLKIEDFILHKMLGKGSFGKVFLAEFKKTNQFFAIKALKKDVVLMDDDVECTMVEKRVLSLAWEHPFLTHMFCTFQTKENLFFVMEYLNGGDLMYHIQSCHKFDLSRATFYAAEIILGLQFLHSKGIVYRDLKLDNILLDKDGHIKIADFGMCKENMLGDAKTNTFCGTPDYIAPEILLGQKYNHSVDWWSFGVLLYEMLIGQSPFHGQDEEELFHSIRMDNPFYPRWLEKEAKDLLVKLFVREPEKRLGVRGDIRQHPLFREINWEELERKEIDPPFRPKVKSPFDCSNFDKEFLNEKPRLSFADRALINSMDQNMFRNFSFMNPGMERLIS
# [5] = target: Protein kinase C theta type (Homo sapiens) (UniProt Q04759); conditions: at 1 µM
# [6] = target: Protein kinase C beta type (Homo sapiens) (UniProt P05771); conditions: at 0.1 µM
# Chain of Protein kinase C beta type (Homo sapiens) (P05771 2-671 limits assumed): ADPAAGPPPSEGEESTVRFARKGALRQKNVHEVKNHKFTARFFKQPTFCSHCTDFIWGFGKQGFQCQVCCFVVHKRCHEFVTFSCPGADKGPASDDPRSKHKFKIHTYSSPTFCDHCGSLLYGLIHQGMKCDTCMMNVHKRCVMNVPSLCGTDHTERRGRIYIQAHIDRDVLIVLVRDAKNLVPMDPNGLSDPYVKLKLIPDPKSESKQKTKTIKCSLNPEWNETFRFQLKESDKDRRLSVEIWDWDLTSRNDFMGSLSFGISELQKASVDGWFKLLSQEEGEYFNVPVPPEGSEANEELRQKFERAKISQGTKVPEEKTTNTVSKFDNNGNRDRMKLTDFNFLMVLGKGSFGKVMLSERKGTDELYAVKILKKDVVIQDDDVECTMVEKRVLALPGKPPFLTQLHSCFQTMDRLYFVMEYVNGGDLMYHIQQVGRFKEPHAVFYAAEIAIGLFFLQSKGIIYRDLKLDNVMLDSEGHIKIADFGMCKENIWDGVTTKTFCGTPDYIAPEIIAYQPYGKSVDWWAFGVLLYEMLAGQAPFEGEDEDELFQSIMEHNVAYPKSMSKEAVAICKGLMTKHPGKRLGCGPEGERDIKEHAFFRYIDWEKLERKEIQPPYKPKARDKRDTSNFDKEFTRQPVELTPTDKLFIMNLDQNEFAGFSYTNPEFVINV
# [7] = target: Protein kinase C beta type (Homo sapiens) (UniProt P05771); conditions: at 1 µM
# [8] = target: T2, Serine/threonine-protein kinase D1 (Homo sapiens) (UniProt Q15139); conditions: at 0.1 µM
# T2 sequence (whole entry): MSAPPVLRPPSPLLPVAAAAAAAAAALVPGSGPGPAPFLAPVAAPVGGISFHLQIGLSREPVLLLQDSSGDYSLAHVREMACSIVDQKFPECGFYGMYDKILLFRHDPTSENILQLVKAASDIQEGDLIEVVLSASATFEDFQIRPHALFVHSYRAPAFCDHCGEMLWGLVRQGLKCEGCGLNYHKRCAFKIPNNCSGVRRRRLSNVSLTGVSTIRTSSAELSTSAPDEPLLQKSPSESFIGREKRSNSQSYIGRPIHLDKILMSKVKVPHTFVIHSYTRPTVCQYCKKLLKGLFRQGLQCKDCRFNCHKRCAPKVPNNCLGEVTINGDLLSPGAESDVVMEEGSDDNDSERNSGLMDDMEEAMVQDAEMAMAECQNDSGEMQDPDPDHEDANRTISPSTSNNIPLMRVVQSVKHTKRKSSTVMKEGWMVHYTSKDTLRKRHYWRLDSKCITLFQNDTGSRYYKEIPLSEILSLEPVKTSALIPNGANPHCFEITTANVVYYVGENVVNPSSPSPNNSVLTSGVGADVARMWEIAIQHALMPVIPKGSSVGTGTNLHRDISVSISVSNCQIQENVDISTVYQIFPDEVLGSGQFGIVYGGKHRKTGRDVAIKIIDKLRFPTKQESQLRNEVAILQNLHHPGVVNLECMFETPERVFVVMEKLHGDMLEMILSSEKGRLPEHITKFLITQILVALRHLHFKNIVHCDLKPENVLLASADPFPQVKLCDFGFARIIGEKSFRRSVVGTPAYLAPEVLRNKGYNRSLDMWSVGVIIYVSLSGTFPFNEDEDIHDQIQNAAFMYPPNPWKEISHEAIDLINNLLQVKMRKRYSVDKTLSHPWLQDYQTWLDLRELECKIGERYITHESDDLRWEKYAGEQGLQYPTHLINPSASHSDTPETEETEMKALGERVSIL
# [9] = target: T2, Serine/threonine-protein kinase D1 (Homo sapiens); conditions: at 1 µM
# [10] = target: T3, Serine/threonine-protein kinase D2 (Homo sapiens) (UniProt Q9BZL6); conditions: at 0.1 µM
# T3 sequence (whole entry): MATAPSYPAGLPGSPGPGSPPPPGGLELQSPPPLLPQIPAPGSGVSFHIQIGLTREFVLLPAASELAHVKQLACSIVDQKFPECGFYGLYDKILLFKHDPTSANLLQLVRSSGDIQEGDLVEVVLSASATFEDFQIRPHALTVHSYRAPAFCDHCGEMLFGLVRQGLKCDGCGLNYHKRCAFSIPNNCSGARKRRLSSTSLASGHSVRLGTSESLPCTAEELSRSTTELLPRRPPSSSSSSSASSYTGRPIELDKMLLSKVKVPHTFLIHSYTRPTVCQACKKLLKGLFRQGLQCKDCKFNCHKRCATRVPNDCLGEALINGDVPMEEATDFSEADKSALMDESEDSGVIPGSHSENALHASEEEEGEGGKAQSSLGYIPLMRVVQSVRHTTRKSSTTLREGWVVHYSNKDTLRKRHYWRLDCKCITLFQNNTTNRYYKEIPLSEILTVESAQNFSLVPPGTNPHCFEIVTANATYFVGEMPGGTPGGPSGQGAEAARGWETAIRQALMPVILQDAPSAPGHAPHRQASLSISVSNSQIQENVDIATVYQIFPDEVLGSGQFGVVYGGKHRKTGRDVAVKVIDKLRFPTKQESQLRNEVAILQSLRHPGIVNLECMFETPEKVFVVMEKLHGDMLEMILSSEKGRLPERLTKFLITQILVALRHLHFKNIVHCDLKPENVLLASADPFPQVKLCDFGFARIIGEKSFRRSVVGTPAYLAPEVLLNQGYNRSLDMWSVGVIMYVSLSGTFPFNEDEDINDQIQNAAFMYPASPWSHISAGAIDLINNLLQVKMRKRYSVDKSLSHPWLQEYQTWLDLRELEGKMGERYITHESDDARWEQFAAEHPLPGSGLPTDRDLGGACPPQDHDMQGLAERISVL
# [11] = target: T3, Serine/threonine-protein kinase D2 (Homo sapiens); conditions: at 1 µM
# [12] = target: T4, Serine/threonine-protein kinase D3 (Homo sapiens) (UniProt O94806); conditions: at 0.1 µM
# T4 sequence (whole entry): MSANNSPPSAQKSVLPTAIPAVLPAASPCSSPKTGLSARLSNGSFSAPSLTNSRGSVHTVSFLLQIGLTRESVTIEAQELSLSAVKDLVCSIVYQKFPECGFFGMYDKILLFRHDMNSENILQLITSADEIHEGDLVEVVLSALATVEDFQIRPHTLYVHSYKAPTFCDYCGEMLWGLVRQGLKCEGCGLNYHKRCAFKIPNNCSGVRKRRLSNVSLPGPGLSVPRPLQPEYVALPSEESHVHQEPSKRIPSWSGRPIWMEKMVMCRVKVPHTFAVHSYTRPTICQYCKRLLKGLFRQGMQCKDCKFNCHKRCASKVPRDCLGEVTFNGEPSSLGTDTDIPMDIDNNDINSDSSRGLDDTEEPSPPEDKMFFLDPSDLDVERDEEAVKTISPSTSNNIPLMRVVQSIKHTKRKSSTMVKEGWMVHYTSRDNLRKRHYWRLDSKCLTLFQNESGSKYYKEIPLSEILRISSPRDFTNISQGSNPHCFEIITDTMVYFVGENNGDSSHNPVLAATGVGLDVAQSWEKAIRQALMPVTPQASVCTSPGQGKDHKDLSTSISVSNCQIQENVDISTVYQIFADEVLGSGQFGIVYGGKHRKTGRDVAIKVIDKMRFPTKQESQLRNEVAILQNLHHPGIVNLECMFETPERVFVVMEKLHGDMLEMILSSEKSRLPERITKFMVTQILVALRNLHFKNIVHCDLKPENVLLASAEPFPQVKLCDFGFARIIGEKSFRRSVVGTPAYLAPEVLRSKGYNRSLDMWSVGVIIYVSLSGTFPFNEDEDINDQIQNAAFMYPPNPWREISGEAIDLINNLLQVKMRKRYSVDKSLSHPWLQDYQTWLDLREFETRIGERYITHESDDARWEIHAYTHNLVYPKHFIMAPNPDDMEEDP
# [13] = target: T4, Serine/threonine-protein kinase D3 (Homo sapiens); conditions: at 1 µM
# [14] = target: T5, cGMP-dependent protein kinase 1 (Homo sapiens) (UniProt Q13976); conditions: at 0.1 µM
# T5 sequence (whole entry): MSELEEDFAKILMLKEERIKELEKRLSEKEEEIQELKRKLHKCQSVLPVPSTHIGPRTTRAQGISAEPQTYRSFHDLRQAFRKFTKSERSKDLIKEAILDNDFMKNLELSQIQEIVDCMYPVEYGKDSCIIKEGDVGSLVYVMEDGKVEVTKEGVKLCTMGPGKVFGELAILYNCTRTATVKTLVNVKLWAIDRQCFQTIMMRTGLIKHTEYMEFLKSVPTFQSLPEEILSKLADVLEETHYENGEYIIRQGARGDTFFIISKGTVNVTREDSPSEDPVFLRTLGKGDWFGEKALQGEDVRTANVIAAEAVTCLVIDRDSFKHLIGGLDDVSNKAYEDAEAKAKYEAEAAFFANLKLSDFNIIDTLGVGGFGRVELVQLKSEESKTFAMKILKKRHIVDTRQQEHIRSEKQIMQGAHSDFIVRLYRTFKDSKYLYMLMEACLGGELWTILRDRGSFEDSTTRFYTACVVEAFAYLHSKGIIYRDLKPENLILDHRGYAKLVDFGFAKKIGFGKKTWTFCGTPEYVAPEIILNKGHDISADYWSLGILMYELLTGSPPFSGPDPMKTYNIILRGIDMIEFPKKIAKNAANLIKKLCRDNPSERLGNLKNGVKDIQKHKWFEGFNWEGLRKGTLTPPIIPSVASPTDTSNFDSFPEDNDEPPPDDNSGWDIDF
# [15] = target: T5, cGMP-dependent protein kinase 1 (Homo sapiens); conditions: at 1 µM
# [16] = target: T6, cGMP-dependent protein kinase 2 (Homo sapiens) (UniProt Q13237); conditions: at 0.1 µM
# T6 sequence (whole entry): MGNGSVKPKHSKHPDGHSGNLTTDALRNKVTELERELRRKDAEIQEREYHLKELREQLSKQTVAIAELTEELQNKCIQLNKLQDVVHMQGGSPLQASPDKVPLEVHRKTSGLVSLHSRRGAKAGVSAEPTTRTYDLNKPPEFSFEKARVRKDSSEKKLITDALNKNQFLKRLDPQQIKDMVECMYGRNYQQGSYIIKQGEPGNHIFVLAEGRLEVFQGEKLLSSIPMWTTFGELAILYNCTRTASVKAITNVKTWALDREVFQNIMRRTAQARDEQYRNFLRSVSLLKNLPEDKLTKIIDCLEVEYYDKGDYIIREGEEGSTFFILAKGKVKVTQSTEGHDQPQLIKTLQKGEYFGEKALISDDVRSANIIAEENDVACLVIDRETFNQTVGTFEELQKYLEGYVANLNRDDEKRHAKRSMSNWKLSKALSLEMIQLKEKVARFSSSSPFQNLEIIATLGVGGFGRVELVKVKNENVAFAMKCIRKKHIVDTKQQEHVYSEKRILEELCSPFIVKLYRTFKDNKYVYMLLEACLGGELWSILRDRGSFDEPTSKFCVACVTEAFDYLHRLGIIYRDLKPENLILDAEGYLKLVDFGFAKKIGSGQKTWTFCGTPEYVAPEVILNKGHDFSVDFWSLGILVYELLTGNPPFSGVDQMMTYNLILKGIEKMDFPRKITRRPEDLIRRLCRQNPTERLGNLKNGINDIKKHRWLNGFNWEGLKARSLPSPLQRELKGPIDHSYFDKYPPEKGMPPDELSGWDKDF
# [17] = target: T6, cGMP-dependent protein kinase 2 (Homo sapiens); conditions: at 1 µM
# [18] = target: T7, cAMP-dependent protein kinase catalytic subunit PRKX (Homo sapiens) (UniProt P51817); conditions: at 0.1 µM
# T7 sequence (whole entry): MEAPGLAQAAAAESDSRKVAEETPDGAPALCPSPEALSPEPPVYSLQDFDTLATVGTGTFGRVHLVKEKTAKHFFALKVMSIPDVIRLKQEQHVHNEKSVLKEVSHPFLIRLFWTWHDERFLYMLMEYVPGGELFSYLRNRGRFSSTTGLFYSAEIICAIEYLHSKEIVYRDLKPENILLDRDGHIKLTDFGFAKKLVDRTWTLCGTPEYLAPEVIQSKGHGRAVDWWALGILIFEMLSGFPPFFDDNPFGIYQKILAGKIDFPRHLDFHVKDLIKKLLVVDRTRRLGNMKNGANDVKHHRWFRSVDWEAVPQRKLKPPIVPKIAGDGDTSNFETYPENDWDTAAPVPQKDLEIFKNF
# [19] = target: T7, cAMP-dependent protein kinase catalytic subunit PRKX (Homo sapiens); conditions: at 1 µM
# [20] = target: Rho-associated protein kinase 1 (Homo sapiens) (UniProt Q13464); conditions: at 0.1 µM;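 further: values are mean percent inhibition of ROCK1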
# Chain of Rho-associated protein kinase 1 (Homo sapiens) (Q13464 2-1354 limits assumed): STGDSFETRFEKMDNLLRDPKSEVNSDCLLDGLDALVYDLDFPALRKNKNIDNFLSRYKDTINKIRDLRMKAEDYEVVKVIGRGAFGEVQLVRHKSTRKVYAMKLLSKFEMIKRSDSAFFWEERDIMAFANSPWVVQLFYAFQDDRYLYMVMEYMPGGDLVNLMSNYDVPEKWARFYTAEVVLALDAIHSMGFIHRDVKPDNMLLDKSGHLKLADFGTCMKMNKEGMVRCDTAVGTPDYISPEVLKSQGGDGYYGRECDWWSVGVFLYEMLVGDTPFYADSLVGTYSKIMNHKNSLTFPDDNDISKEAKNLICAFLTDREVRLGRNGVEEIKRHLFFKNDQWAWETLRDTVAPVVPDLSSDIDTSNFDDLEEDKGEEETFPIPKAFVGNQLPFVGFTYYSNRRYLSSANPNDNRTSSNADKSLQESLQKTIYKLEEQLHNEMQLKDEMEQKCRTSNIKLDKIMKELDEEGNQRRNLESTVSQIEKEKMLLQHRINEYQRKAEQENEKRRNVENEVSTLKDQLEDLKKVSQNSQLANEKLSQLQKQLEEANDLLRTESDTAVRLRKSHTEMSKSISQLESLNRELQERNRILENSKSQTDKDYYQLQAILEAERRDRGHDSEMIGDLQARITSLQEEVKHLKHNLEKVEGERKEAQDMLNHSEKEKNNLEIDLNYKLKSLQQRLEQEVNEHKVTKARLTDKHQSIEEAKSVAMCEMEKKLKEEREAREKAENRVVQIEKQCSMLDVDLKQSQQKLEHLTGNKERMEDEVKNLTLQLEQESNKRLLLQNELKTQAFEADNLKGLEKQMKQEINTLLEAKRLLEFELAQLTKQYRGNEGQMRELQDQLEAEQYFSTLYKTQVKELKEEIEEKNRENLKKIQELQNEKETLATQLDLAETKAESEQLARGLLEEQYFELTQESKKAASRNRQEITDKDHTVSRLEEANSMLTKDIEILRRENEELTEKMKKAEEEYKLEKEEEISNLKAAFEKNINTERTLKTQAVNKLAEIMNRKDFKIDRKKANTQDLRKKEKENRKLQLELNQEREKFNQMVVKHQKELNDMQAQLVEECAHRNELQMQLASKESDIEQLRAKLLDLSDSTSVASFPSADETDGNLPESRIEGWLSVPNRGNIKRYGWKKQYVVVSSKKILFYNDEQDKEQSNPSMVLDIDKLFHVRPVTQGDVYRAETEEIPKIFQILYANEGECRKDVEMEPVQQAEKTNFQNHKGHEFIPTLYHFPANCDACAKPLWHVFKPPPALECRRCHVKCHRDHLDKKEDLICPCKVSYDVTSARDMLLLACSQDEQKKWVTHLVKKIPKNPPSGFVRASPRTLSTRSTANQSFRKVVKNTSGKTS
Structure (SMILES),inhibition [1],inhibition [2],inhibition [3],inhibition [4],inhibition [5],inhibition [6],inhibition [7],inhibition [8],inhibition [9],inhibition [10],inhibition [11],inhibition [12],inhibition [13],inhibition [14],inhibition [15],inhibition [16],inhibition [17],inhibition [18],inhibition [19],inhibition [20]
FC(F)(F)c1cccc(Nc2nccc(-c3cnn4nc(-c5ccccc5)ccc34)n2)c1,1.78%,0.68%,0.06%,1.79%,2.39%,1.28%,1.35%,2.1%,3.92%,1.86%,1.49%,1.55%,2.61%,1.17%,-0.32%,1.44%,-1.07%,1.18%,0.74%,0.77%
N#Cc1ccc(Oc2nccc(-c3c(-c4ccc(F)cc4)ncn3C3CCNCC3)n2)cc1,4.11%,2.09%,2.63%,2.28%,3.89%,0.99%,3.08%,5.51%,8.1%,4.63%,5.05%,5.58%,5.89%,2.79%,2.48%,2.19%,2.92%,1.03%,2.01%,2.51%
CCC(=O)Nc1ccc(C)c(-c2ccc(C(=O)NCC3CC3)cc2)c1,2.13%,0.11%,0.41%,1.23%,1.92%,0.61%,1.48%,2.88%,2.86%,1.86%,0.39%,2.64%,2.11%,2.33%,2.99%,1.03%,3.23%,0.64%,1.66%,2.95%
NC(=O)c1cc(-c2ccncc2)cc(-c2ccccc2)c1N,4.29%,2.83%,4.85%,2.27%,4.49%,1.9%,2.02%,4.07%,6.39%,5.01%,5.63%,5.86%,6.16%,3.61%,8.21%,2.71%,5.42%,1.92%,2.61%,1.71%
Cc1nnc(-c2ccc(C)c(-c3ccc(C(=O)NCc4ccc(Cl)cc4)cc3)c2)o1,3.88%,2.2%,0.35%,1.83%,3.97%,1.36%,3.21%,1%,0.36%,0.28%,-0.8%,2.09%,-0.1%,2.07%,5.32%,3.25%,3.86%,2.66%,5.13%,1.51%
